# Measurements from PubChem BioAssay AID686971 (National Center for Advancing Translational Sciences (NCATS), 2013).
# In all, about 360,000 compounds went through this assay and about 7,500 (2.1%) were called active. Inconclusive results (about 8%) are left out. The list comes from a sample in which actives are over-represented; it also holds similar structures and randomly drawn compounds. A number with no mark means an inactive call. Calls follow the shape of the dose curve; as a rule, active = well fitted cell-killing curve with a large enough effect; inconclusive = small, poorly fitted or top-dose-only effect, or effect the other way, or another doubt; inactive = no such curve, though single readings can be large or run the other way.
# Assay: qHTS for induction of synthetic lethality in tumor cells producing 2HG: qHTS for the HT-1080-IDH1KD cell line;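 as to activity, negative = toxicity: 0% = DMSO wells and -100% = cell-free medium wells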
# Conditions: HT-1080 IDH1 knockdown viability, ATP luminescence, 48 h; series mostly up to 46.1 µM; activity, negative = toxicity: at the top concentration
# Method in brief: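 CellTiter-Glo luminescence after 48 h compound exposure at 37 degrees C of IDH1-knockdown HT-1080 cells in 5% FBS RPMI. %Activity scaled between DMSO wells and cell-free media wells, with curves fitted and assigned curve classes.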
# Potency is read from the fitted curve at half-maximal effect.
Compound,"activity, negative = toxicity",Potency
CC(=O)Nc1cccc(-c2ccnc3c2CC(C)(C(=O)NCc2ccccc2)O3)c1 (centres undefined),,0.651 µM (active)
CC(C)c1cc(Cn2c3ccccc3c(=O)n2C(C)Cn2cc(C3CC3)nn2)on1 (centres undefined),-8.19%,
COC(=O)[C@@]1(Cc2ccc(F)cc2)[C@H]2c3cc(C(=O)N4CCCC4)n(C[C@H](O)CO)c3C[C@H]2CN1C(=O)c1ccccc1,3.55%,
CNc1cc(-c2c(OC)cccc2OC)ncn1,13.7%,
CCCC/C=C/c1cccc2nncn12,0.514%,
O=C(CCCN1C(=O)C(c2ccccc2)Oc2cccnc21)Nc1ccccc1Br (centres undefined),0.333%,
CSc1ncccc1C(=O)N1CCCC(Nc2ccc(F)c(F)c2)C1 (centres undefined),-11%,
NC(=S)NN=Cc1ccc(OC(=O)COc2cc(Cl)c(Cl)cc2Cl)cn1,,7.31 µM (active)
CN1OC[C@@H]2CN(S(=O)(=O)c3cccc(C(F)(F)F)c3)[C@H](c3ccc(-c4cc5ccccc5o4)cc3)C[C@@H]21,1.74%,
COc1ccc(-c2csc(C(O)c3cccc(Cl)c3)n2)cn1 (centres undefined),-28.4%,
CCCOc1cccc(C(=O)NCCCNC(=O)c2cccnc2)c1,0.556%,
CCCc1ccc(C(O)c2ncc(-c3cccc(OC)c3)[nH]2)cc1 (centres undefined),-10.3%,
COc1ccc(NC(=O)C2(C)Cc3c(-c4cccc(NC(C)=O)c4)ccnc3O2)cc1OC (centres undefined),,14.6 µM (active)
CC1(C(=O)Nc2cccc3cccnc23)CCN1C(=O)CCC1CCCC1 (centres undefined),-9.67%,
CC1=C(C(=O)Nc2cccc(C(=O)NCC(C)c3ccccc3)c2)SCCO1 (centres undefined),-0.161%,
CCN(CC)C(=O)C1=C(C)N(Cc2ccc(F)cc2)C(=O)C(CC(=O)NCc2cccc3ccccc23)C1 (centres undefined),-2.6%,
Clc1cccc(N=C2NN=C(c3ccc4c(c3)OCCO4)CS2)c1,,7.94 µM (active)
CC(C)(C)NC(=O)NC(=O)COC(=O)Cc1ccc(Cl)cc1Cl,-14.2%,
c1ccc(CNCc2ccc(CNCc3ccccc3)cc2)cc1,-9.72%,
COC(=O)c1ccc2nc(-c3ccccc3)c(Cc3ccc(OC)cc3C)n2c1,5.54%,
C1=C(CCNc2ncnc3c2cnn3-c2ccccc2)CCCC1,-4.48%,
COc1ccc(OC)c(Cc2nnc(CCC(=O)NC3CCCC3)o2)c1,11.3%,
O=C(NCCN1CCOCC1)c1ccc2c(c1)N(Cc1cccc(Cl)c1)C(=O)c1ccccc1S2(=O)=O,-10.9%,
CN1CCN(C(=O)c2ccc(NC(=O)c3ccc(Br)o3)cc2)CC1,1.04%,
CCOC(=O)C1=C(C)N=c2s/c(=C\C(=O)OC)c(=O)n2C1c1ccc(OC)cc1 (centres undefined),3.8%,
COc1ccccc1N1CCN(C(=O)c2ccc(Cl)c(S(=O)(=O)N3CCCC3)c2)CC1,-0.548%,
CCCCNC(=O)OC1CC2CC1[C@H]1CCCCN1C2=O (some centres undefined),,25.9 µM (active)
Cc1[nH]c2ccccc2c1C(=O)COC(=O)c1c(-c2ccccc2)noc1C,,23.1 µM (active)
c1ccc2cc3[nH]c(CN4CCCCC4)nc3cc2c1,-4.75%,
